From PubChem BioAssay (Tox21)
Values joined by “and” are separate entries in the source; they are usually repeats but may differ in a detail not shown here. Equal values may be shown once. More than one record can exist for a structure, and the calls need not agree. Active and inactive are the calls of the source. Unless noted, calls come from the whole dose curve; as a rule, active = well fitted curve in the direction sought with a large enough effect in the repeat runs; inconclusive = weak or mixed curves; inactive = no such curve, though single readings can be large; an effect the other way counts as inactive or inconclusive.

How the values were obtained:
[1] = qHTS assay to identify small molecule antagonists of the thyroid receptor (TR) signaling pathway - cell viability counter screen (AID 743064); note: nearly all actives have a fitted effect of over 50% in size; note: potency is the fitted concentration of half-maximal effect
How it was run: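 Rat GH3 pituitary tumor cells stably expressing two TR response elements driving luciferase were plated, rested 4 h, then dosed with library compounds and T3 (1 nM final). After 23.5 h at 37 °C, CellTiter-Fluor was added for 30 min and fluorescence recorded.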

[2] = qHTS assay to identify small molecule antagonists of the thyroid receptor (TR) signaling pathway (AID 743065); note: nearly all actives have a fitted effect of over 55% in size; note: potency is the fitted concentration of half-maximal effect
How it was run: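 GH3.TRE-Luc rat pituitary cells (two TREs driving luciferase) were dosed with compound, then stimulated with 1 nM T3 (final) for 23.5 h at 37 C. ONE-Glo luminescence was the read-out, with CellTiter-Fluor fluorescence as the cytotoxicity counter-screen.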

[3] = target: Estrogen receptor (Homo sapiens) (UniProt P03372); experiment: qHTS assay to identify small molecule antagonists of the estrogen receptor alpha (ER-alpha) signaling pathway (AID 743069; active = well fitted curve in the direction sought with a large enough effect in the signal ratio in the repeat runs, not every such curve was filed as active; inconclusive = weak or mixed curves, or effect the other way; inactive = no such curve, though single readings can be large or run the other way; the % refers to the signal ratio)
How it was run: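 In this cell-based reporter format, GripTite HEK293 cells harbouring ER-alpha-UAS-bla were grown overnight with 2% charcoal-stripped FBS, dosed with DMSO-dissolved compounds, then challenged with 17beta-estradiol. After 18 hr at 37C, beta-lactamase activity was detected by FRET fluorescence.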

[4] = qHTS assay to identify small molecule antagonists of the estrogen receptor alpha (ER-alpha) signaling pathway - cell viability counter screen (AID 743074; calls by dose curve; note: nearly all actives have a fitted effect of over 45% in size)
[5] = target: Estrogen receptor (Homo sapiens) (UniProt P03372); experiment: qHTS assay to identify small molecule agonists of the estrogen receptor alpha (ER-alpha) signaling pathway (AID 743075; calls by dose curve; note: potency is the fitted concentration of half-maximal effect)
[6] = target: Estrogen receptor (Homo sapiens) (UniProt P03372); experiment: qHTS assay to identify small molecule agonists of the estrogen receptor alpha (ER-alpha) signaling pathway using the BG1 cell line (AID 743079); conditions: BG1Luc4E2 cells, ERE-luciferase agonist, 22 h; note: nearly all actives have a fitted effect of over 20% in size; note: potency is the fitted concentration of half-maximal effect
[7] = qHTS assay to identify small molecule antagonists of the estrogen receptor alpha (ER-alpha) signaling pathway using the BG1 cell line (AID 743080; calls by dose curve;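 note: BG1 cells stimulated with 17beta-estradiol alongside compound; nearly all actives have a fitted effect of over 25% in size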; note: potency is the fitted concentration of half-maximal effect)
How it was run: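 BG1-Luc-4E2 cells (endogenous full-length ER-alpha, stable 4×ERE-luciferase) were starved 5 days in phenol-red-free medium with 10% charcoal-stripped FBS, plated 24 h, then given compound plus 17beta-estradiol for 21.5 h at 37 C; ONE-Glo luminescence read after 30 min.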

Aromatase (Homo sapiens) = Aromatase (Homo sapiens) (UniProt P11511); experiment: qHTS assay to identify aromatase inhibitors (AID 743083); note: nearly all actives have a fitted effect of over 55% in size; note: potency is the fitted concentration of half-maximal effect
[8] = system: thyroid hormone receptor (rat, GH3 cells); experiment: qHTS assay to identify small molecule agonists of the thyroid receptor (TR) signaling pathway (AID 743066; calls by dose curve)
[9] = qHTS assay to identify small molecule antagonists of the estrogen receptor alpha (ER-alpha) signaling pathway using the BG1 cell line - cell viability counter screen (AID 743081);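 note: compound given together with 17beta-estradiol as the ER stimulus; nearly all actives have a fitted effect of over 45% in size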
% is set by controls: 0 for no effect and ±100 for the full control effect.

Sequence of Aromatase (Homo sapiens) (P11511 whole entry, looked up): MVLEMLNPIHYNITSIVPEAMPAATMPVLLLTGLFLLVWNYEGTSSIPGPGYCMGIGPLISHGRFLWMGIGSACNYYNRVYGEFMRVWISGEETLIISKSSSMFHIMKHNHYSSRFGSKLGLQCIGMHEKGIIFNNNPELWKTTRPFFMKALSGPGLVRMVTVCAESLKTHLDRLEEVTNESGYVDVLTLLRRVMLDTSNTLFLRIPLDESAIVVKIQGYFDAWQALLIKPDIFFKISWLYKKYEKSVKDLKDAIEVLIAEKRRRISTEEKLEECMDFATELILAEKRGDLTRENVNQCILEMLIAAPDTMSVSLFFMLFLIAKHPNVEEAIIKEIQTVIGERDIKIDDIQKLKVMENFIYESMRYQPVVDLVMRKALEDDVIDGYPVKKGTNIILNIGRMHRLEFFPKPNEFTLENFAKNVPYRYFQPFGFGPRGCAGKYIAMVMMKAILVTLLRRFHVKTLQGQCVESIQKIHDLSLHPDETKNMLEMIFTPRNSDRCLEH
Sequence of Estrogen receptor (Homo sapiens) (P03372 whole entry, looked up): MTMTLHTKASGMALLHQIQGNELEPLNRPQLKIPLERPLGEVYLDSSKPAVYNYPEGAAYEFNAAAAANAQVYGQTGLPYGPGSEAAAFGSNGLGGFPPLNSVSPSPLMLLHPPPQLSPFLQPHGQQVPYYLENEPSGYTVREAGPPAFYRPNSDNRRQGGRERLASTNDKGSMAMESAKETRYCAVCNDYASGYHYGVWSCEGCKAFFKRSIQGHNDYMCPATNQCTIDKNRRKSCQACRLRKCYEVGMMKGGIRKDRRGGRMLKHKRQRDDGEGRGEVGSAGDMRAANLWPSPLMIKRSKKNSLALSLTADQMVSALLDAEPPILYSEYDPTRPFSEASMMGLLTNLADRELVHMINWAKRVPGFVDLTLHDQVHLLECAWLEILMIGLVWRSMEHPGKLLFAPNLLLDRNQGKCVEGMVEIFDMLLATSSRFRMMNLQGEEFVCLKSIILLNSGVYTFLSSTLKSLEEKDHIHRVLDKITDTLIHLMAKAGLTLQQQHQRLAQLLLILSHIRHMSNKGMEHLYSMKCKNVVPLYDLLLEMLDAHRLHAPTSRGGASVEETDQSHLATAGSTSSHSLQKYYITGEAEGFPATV

N#CCNCC#N
inactive: Potency [1] | Potency [2] | Potency [3] | outcome [4] | Potency [5] | activation ([6]; at 70.3 µM (top of the series)) -9.97% | Potency [7] | Potency (Aromatase (Homo sapiens))

C(CCOCC1CO1)COCC1CO1 (configuration not stated)
inactive: Potency [1] | Potency [8] | Potency [5] | activation ([6]; at 70.3 µM (top of the series)) 0.112% | Potency [7] | Potency [9] | Potency (Aromatase (Homo sapiens))
active: Potency [2] 42.6 µM

COC(=O)C(c1ccccc1)C1CCCCN1 (configuration not stated)
inactive: Potency [1] | Potency [8] | Potency [3] | outcome [4] | Potency [5] | activation ([6]; at 70.3 µM (top of the series)) 2.44% and -6.09% | Potency [7] | Potency [9] | Potency (Aromatase (Homo sapiens))

COc1cc(OC)nc(NC(=O)NS(=O)(=O)c2ncccc2C(=O)N(C)C)n1
inactive: Potency [1] | Potency [8] | Potency [3] | outcome [4] | Potency [5] | activation ([6]; at 70.3 µM (top of the series)) 9.83% | Potency [7] | Potency [9] | Potency (Aromatase (Homo sapiens))

C[C@]12CC[C@H]3[C@@H](CC=C4C[C@@H](O)CC[C@@]43C)[C@@H]1CC[C@@H]2O
inactive: Potency [1] | Potency [2] | Potency [8] | outcome [4] | Potency [9] | Potency (Aromatase (Homo sapiens))

C=CCC1=C(C)[C@@H](OC(=O)[C@@H]2[C@@H](C=C(C)C)C2(C)C)CC1=O
active: Potency [1] 61.1 µM | Potency [2] 61.1 µM | Potency [7] 54.5 µM
inactive: outcome [4] | Potency [5] | Potency [9]

CNC(=O)O/N=C(\C)SC
inactive: Potency [1] | Potency [2] | Potency [8] | Potency [9] | Potency (Aromatase (Homo sapiens))

O=[N+]([O-])c1cccc(O)c1
inactive: Potency [1] | Potency [2] | Potency [8] | outcome [4] | Potency [9] | Potency (Aromatase (Homo sapiens))

CCOP(=S)(OCC)SCSP(=S)(OCC)OCC
active: Potency [6] 38.6 µM
inactive: Potency [1] | Potency [8] | Potency [3] | outcome [4] | Potency [5] | Potency [7] | Potency [9] | Potency (Aromatase (Homo sapiens))

CCS(=O)(=O)CCSP(=O)(OC)OC
inactive: Potency [1] | Potency [2] | Potency [8] | outcome [4] | Potency [9] | Potency (Aromatase (Homo sapiens))

Nc1cnn(-c2ccccc2)c(=O)c1Cl
inactive: Potency [1] | Potency [8] | Potency [3] | outcome [4] | Potency [5] | activation ([6]; at 70.3 µM (top of the series)) 6.72% | Potency [7] | Potency [9] | Potency (Aromatase (Homo sapiens))

c1cc2c(c(N3CCNCC3)c1)OCCO2
inactive: Potency [1] | Potency [8] | Potency [3] | outcome [4] | Potency [5] | activation ([6]; at 70.3 µM (top of the series)) 9.1% | Potency [7] | Potency [9] | Potency (Aromatase (Homo sapiens))

CN1CCC(O)(c2ccc(F)cc2)C(C(=O)c2ccc(F)cc2)C1 (configuration not stated)
active: Potency [1] 21.1 µM | Potency [2] 26.6 µM
inactive: Potency [8] | outcome [4] | Potency [9] | Potency (Aromatase (Homo sapiens))

CNCC(=O)c1ccc(O)c(O)c1
inactive: Potency [1] | Potency [2] | Potency [8] | Potency [5] | activation ([6]; at 70.3 µM (top of the series)) -0.0937% | Potency [7] | Potency (Aromatase (Homo sapiens))

CC(CCc1ccccc1)NC(C)C(O)c1ccc(O)cc1 (configuration not stated)
active: Potency [1] 16.8 µM
inactive: Potency [8] | Potency [3] | outcome [4] | Potency [5] | activation ([6]; at 70.3 µM (top of the series)) -7.77% | Potency [7] | Potency [9] | Potency (Aromatase (Homo sapiens))

COP(=S)(OC)Oc1c(Cl)cc(C)cc1Cl
active: Potency [6] 30.6 µM
inactive: Potency [1] | Potency [8] | Potency [3] | outcome [4] | Potency [5] | Potency [7] | Potency [9] | Potency (Aromatase (Homo sapiens))

O=C1CN=C(c2ccccc2)c2cc([N+](=O)[O-])ccc2N1
inactive: Potency [1] | Potency [8] | Potency [3] | outcome [4] | Potency [5] | activation ([6]; at 70.3 µM (top of the series)) -1.51% | Potency [7] | Potency [9] | Potency (Aromatase (Homo sapiens))

CN(N=O)C(N)=O
inactive: Potency [1] | Potency [2] | Potency [8] | Potency [9] | Potency (Aromatase (Homo sapiens))

C=C(C)[C@@H]1CC=C(C=O)CC1
inactive: Potency [1] | Potency [8] | Potency [3] | outcome [4] | Potency [5] | activation ([6]; at 70.3 µM (top of the series)) 3.7% | Potency [7] | Potency [9] | Potency (Aromatase (Homo sapiens))

Cc1ncc(CNC(=O)N(CCCl)N=O)c(N)n1
inactive: Potency [1] | Potency [8] | Potency [3] | outcome [4] | Potency [5] | activation ([6]; at 70.3 µM (top of the series)) 12.7% | Potency [7] | Potency [9] | Potency (Aromatase (Homo sapiens))

CNC(=O)N(C)c1nc2ccccc2s1
inactive: Potency [1] | Potency [8] | Potency [9] | Potency (Aromatase (Homo sapiens))

COC(C)(C)C
inactive: Potency [1] | Potency [8] | outcome [4] | Potency [9] | Potency (Aromatase (Homo sapiens))

CN1C(=S)CN=C(c2ccccc2)c2cc(Cl)ccc21
inactive: Potency [1] | Potency [8] | outcome [4] | Potency [5] | Potency [9] | Potency (Aromatase (Homo sapiens))
active: Potency [7] 13.3 µM

CC(=O)Nc1cc([As](=O)(O)O)ccc1O
inactive: Potency [1] | Potency [8] | Potency [3] | Potency [5] | activation ([6]; at 70.3 µM (top of the series)) 10% | Potency [9] | Potency (Aromatase (Homo sapiens))

CC(COc1ccc(Oc2ccccc2)cc1)Oc1ccccn1 (configuration not stated)
inactive: Potency [1] | Potency [8] | outcome [4] | Potency [9] | Potency (Aromatase (Homo sapiens))

Cc1ccccc1CO[C@@H]1C[C@@]2(C(C)C)CC[C@]1(C)O2
inactive: Potency [1] | Potency [8] | outcome [4] | Potency [9]

O=C(CCN1CC1)OCC(CO)(COC(=O)CCN1CC1)COC(=O)CCN1CC1
inactive: Potency [1] | Potency [8] | outcome [4] | Potency [9] | Potency (Aromatase (Homo sapiens))

CC(Oc1ccc(Oc2ncc(C(F)(F)F)cc2Cl)cc1)C(=O)O (configuration not stated)
inactive: Potency [1] | Potency [8] | outcome [4] | Potency [5] | Potency [7] | Potency [9]

COc1cc(OC)nc(Oc2cccc(Oc3nc(OC)cc(OC)n3)c2C(=O)O)n1
inactive: Potency [1] | Potency [8] | outcome [4] | Potency [9] | Potency (Aromatase (Homo sapiens))

CC1=C(C(=O)Nc2ccccc2)S(=O)(=O)CCO1
active: Potency [1] 30.6 µM | Potency [7] 76.9 µM | Potency (Aromatase (Homo sapiens)) 48.5 µM
inactive: Potency [8] | Potency [3] | outcome [4] | Potency [5] | Potency [9]

COc1ccc2c(c1OC)CN1CCc3cc4c(cc3C1C2)OCO4 (configuration not stated)
inactive: Potency [1] | Potency [8] | outcome [4] | Potency [5] | activation ([6]; at 32.5 µM (top of the series)) -4.85% | Potency [7] | Potency [9] | Potency (Aromatase (Homo sapiens))

ClCC(Cl)(Cl)Cl
inactive: Potency [1] | Potency [3] | outcome [4] | Potency [5] | activation ([6]; at 95 µM (top of the series)) 9.47% | Potency [7] | Potency [9] | Potency (Aromatase (Homo sapiens))

CCCSP(=S)(OCC)Oc1ccc(Cl)cc1Cl (configuration not stated)
active: Potency [6] 38.6 µM
inactive: Potency [1] | Potency [8] | Potency [3] | outcome [4] | Potency [7] | Potency [9] | Potency (Aromatase (Homo sapiens))

C[C@H]1CCC[C@H](O)CCCCCc2cc(O)cc(O)c2C(=O)O1
inactive and 54.9 µM (active): Potency [1]
inactive: Potency [3] | outcome [4] | Potency [9]
active: Potency [5] 848 nM [inconclusive] and 175 nM [inconclusive] | activation ([6]; at 70.3 µM (top of the series)) -0.266% | activation ([6]; at 95 µM (top of the series)) -52.7% | Potency [7] 23.7 µM | Potency (Aromatase (Homo sapiens)) 61.6 µM

CC1=NNC(=O)N(/N=C/c2cccnc2)C1
inactive: Potency [1] | Potency [8] | outcome [4] | Potency [9] | Potency (Aromatase (Homo sapiens))

ClC(Cl)Br
inactive: Potency [1] | Potency [8] | Potency [3] | outcome [4] | Potency [5] | Potency [7] | Potency [9] | Potency (Aromatase (Homo sapiens))

Nc1cc2c3c(c1)C(c1ccccc1)=N[C@@H](NC(=O)c1cccnc1)C(=O)N3CC2
inactive: Potency [1] | Potency [8] | Potency [3] | outcome [4] | Potency [5] | activation ([6]; at 70.3 µM (top of the series)) -22.1% | Potency [9] | Potency (Aromatase (Homo sapiens))

Cc1cc(C)c(C(=O)P(=O)(C(=O)c2c(C)cc(C)cc2C)c2ccccc2)c(C)c1
inactive: Potency [1] | Potency [8] | activation ([6]; at 70.3 µM (top of the series)) 37.1% | Potency [7] | Potency [9] | Potency (Aromatase (Homo sapiens))

COP(=S)(OC)Oc1ccc(S(N)(=O)=O)cc1
inactive: Potency [1] | Potency [8] | Potency [3] | Potency [5] | activation ([6]; at 70.3 µM (top of the series)) 10.7% | Potency [7] | Potency [9] | Potency (Aromatase (Homo sapiens))

CC(=O)CCc1ccc2c(c1)OCO2
inactive: Potency [1] | Potency [3] | outcome [4] | Potency [5] | activation ([6]; at 70.3 µM (top of the series)) 24.9% | Potency [7] | Potency [9] | Potency (Aromatase (Homo sapiens))

CCCSP(=O)(OCC)Oc1ccc(Br)cc1Cl (configuration not stated)
inactive: Potency [1] | Potency [8] | outcome [4] | Potency [9]

CCCCOP(=O)(O)OCCCC
active: Potency [6] 24.3 µM
inactive: Potency [1] | Potency [8] | Potency [3] | outcome [4] | Potency [7] | Potency [9] | Potency (Aromatase (Homo sapiens))
